A selection: hits, their analogues and other compounds. The true share with any hit is near 2.1%.
TSG101-PTAP inh – qHTS Assay for Iinhibitors of HIV-1 Budding by Blocking the Interaction of PTAP/TSG101. Tumor susceptibility gene 101 protein (Homo sapiens), Q99816. Fluorescence polarization, FITC-PTAP peptide / Tsg101 binding. 340,000 tested, under 10 active. AID 493005, 2010. Potency, µM (doses to about 115 µM), for the others: at the highest dose activity change, negative = inhibition, usual class: inhibitors; active = well fitted inhibition curve with a large enough effect in the main read-out, with a control signal flat, not every such curve was filed as active; inconclusive = small, poorly fitted or top-dose-only effect, or effect the other way, or a change in a side signal; inactive = no such curve, though single readings can be large or run the other way; also: potency is read from the fitted curve at half-maximal effect; % of control where 0% means no effect
Target sequence (Q99816 whole entry, looked up): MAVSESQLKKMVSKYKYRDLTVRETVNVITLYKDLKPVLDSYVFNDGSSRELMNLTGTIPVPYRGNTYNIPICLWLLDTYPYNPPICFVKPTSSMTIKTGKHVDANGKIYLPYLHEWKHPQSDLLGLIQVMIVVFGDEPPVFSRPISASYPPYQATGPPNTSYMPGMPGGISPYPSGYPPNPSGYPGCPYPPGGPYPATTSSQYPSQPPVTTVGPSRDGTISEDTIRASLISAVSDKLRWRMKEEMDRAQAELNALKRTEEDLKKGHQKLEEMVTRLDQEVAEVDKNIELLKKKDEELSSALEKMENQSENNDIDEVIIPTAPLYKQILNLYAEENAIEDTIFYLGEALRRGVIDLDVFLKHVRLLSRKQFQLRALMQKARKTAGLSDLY
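Steps: Tsg101 binding domain dispensed (10 uM final), compounds pinned in DMSO, FITC-labeled PTAP-motif peptide added (50 nM final); after 20 min binding at room temperature, polarization measured.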
GRP78 ERSR act – qHTS for Inducers of the Endoplasmic Reticulum Stress Response (ERSR) in Human Glioma: qHTS. U87-MG GRP78 promoter luciferase reporter, 16 h. Potency, µM, for the others: at the top dose activation, usual class: activators. hit rate 0.02% among 420,000; also: potency is read from the fitted curve at half-maximal effect; series mostly up to about 76 µM; % of control where 0% means no effect; nearly all actives have a fitted effect of over 35% in size
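Stably transfected U87-MG glioma cells carrying a GRP78-based luciferase sensor; 16 h compound incubation. Luminescence end-point read 10 min after Bright-Glo addition at room temperature.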
A549 viability – Nrf2 qHTS screen for inhibitors: counterscreen for cytotoxicity. A549 ARE-Fluc cells, CellTiter-Fluor viability, 18-24 h. Potency, µM (titrated, usually from 46 µM), without a hit: at the top dose activity change, negative = cytotoxicity, most hits filed as inhibitors. hit rate 0.16% among 390,000. AID 504648, 2011; also: potency is read from the fitted curve at half-maximal effect; % is scaled to controls: 0 for no effect and ±100 for the full control effect
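A549 ARE-Fluc cells in 5% FBS OPTI-MEM, 5000 cells/well, rested 2 h then exposed to compounds in concentration-response for 18-24 h at 37 °C. Viability by CellTiter-Fluor fluorescence (Ex 405/Em 525) after 30 min; luciferase luminescence (BugLite, 15 min, RT) read afterwards.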
miR-21 act – qHTS Assay for Modulators of miRNAs and/orActivators of miR-21. HeLa miR-21 FLuc reporter, luciferase, 48 h. Potency, µM (top dose mostly 38.3 µM), for the others: at the highest dose activity change, positive = activation, usual class: activators. 340,000 tested, under 10 active. AID 2288, 2010;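 also: % of control where 0% means no effect; miR-21 action dims this reporter so a rising signal means less miR-21 action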
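HeLa cells stably expressing CMV-driven firefly luciferase with a downstream miR-21 binding sequence, endogenously expressing miR-21, were treated with titrations (up to about 40uM final) for 48 hours at 37 degree Celsius. Luciferase luminescence was read after lysis.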
Nrf2 inh – Nrf2 qHTS screen for inhibitors | hit rate 2.1% among 360,000 | Potency, µM (doses to about 46 µM), for the others: at the top dose activity change, negative = inhibition, actives largely listed as inhibitors | A549 ARE-Fluc reporter, luciferase luminescence, 18-24 h; also: potency is read from the fitted curve at half-maximal effect; % is scaled to controls: 0 for no effect and ±100 for the full control effect; nearly all actives have a fitted effect of over 60% in size
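Cells were seeded and rested 2 h, then exposed to compounds for 18-24 h. CellTiter-Fluor was read first as a viability measure. BugLite was added 15 min before the final luminescent read of ARE-luciferase activity in A549 cells.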
Nrf2 ARE act – qHTS of Nrf2 Activators; AREc32 ARE-luciferase reporter (MCF7-derived line), luminescence, 24 h; AID 624171, 2012; Potency, µM (series often up to 46.1 µM), for the others: at the highest dose activation, usual class: activators; hit rate 0.31% among 410,000; also: potency is read from the fitted curve at half-maximal effect; % of control where 0% means no effect; nearly all actives have a fitted effect of over 65% in size
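Nrf2 activation is followed as ARE-luciferase induction in the AREc32 line after one day of compound treatment; luminescence is read with Steady-Glo.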
* marks the source's active call; other numbers are inactive results; ? = inconclusive; . = not tested or not shown; [ ] = dose if it differs, or a comment. Unless noted, calls follow the shape of the dose curve; as a rule, active = well fitted curve in the direction sought with a large enough effect; inconclusive = small, poorly fitted or top-dose-only effect, or another doubt; inactive = no such curve, though single readings can be large; an effect the other way counts as inactive or inconclusive.

SMILES	TSG101-PTAP inh	GRP78 ERSR act	A549 viability	miR-21 act	Nrf2 inh	Nrf2 ARE act
O=S(=O)(NC1CCCC1)c1ccc(S(=O)(=O)N(Cc2cccs2)CC2CCCO2)cc1 (configuration not stated)	0%	-4%	-13%	6%	18µM*	0%
CC1CC1c1ccc(/C=C(\C#N)C(=O)Nc2ccccc2Cl)o1 (configuration not stated)	-4%	2%	-4%	-62%	28%	13µM*
Cc1cnc2c(C)cccc2c1C	.	-3%	.	.	.	.
COc1ccc(-n2c(CNC(=O)c3cccc(OC)c3OC)nnc2SC)cc1	.	-6%	.	.	.	.
O=C(Nc1nc2c(s1)CCCC2)c1ccc(S(=O)(=O)N2CCCc3ccccc32)cc1	-14%	3%	-18%	16%	18µM*	8%
COc1ccccc1N1CCN(c2nc(CNC(=O)c3ccc4c(c3)OCO4)nc3ccccc23)CC1	.	-4%	.	.	.	.
CCN(c1ccccc1)S(=O)(=O)c1ccc(Cl)c(C(=O)Nc2ccncc2)c1	.	-2%	.	.	.	5%
O=C(C1=C[C@@H](c2ccc(C(F)(F)F)cc2)C[C@@H](OCc2ccc(CO)cc2)O1)N1CCN(Cc2ccc3c(c2)OCO3)CC1	-4%	-4%	-22%	?	16µM*	0%
N/C(=N\OC(=O)/C=C/c1ccccc1)c1ccc(Cl)cc1	-2%	7%	-2%	-6%	0%	5%
Cc1cnc(SCC2CCCO2)nc1C1CCCN(Cc2nc(-c3ccccc3)cs2)C1 (configuration not stated)	.	-3%	.	.	.	.
Fc1ccc(N2CCN(C(=S)NCC3CCCO3)CC2)cc1 (configuration not stated)	-2%	-1%	4%	3%	-24%	-1%
Cc1c(C(=O)NCc2ccc(F)cc2)sc2ncnc(NCC3CCCO3)c12 (configuration not stated)	.	-4%	.	.	.	.
O=C(c1ccccc1)N1CCN2C(=O)c3ccccc3C12c1ccc(Cl)cc1 (configuration not stated)	-5%	0%	-5%	-4%	13µM*	0%
Oc1ccc(CNc2ccc(F)cc2)c2cccnc12	-3%	0%	?	26%	7.3µM*	0%
Nc1nonc1N/N=C/c1c(O)ccc2ccccc12	-6%	6%	7%	-1%	23%	7.9µM*
OCCCn1c(-c2ccccc2)csc1=Nc1ccccc1	-1%	1%	5%	-1%	-17%	7%
COc1ccc(CCc2nnc(CCC(=O)N(C)Cc3ccnc4ccccc34)o2)cc1	-1%	4%	?	10%	21µM*	4%
Cc1ccc2cc(C(c3nnnn3C3CCCC3)N(Cc3ccco3)Cc3cccs3)c(=O)[nH]c2c1 (configuration not stated)	-3%	-7%	-19%	15%	?	2%
Cn1c(COc2ccc(Cl)cc2)nnc1SCc1ncc(-c2ccccc2)o1	0%	-7%	-30%	15%	16µM*	2%
CCN(CC)CCN(C)c1ccc(/C=C/c2ccnc3ccccc23)cc1	.	1%	.	.	.	.
c1ccc(Nc2nc(NCC3CCCO3)c3ccccc3n2)cc1 (configuration not stated)	-4%	6%	-25%	?	18µM*	0%
CCCCn1c(SCc2nc(N)nc(Nc3ccccc3C)n2)nc2ccccc2c1=O	1%	-2%	-30%	-7%	21µM*	2%
CNC(=O)c1ccsc1NC(=O)c1ccc(S(=O)(=O)N2CCCc3ccccc32)cc1	2%	-2%	-10%	23%	18µM*	0%
FC(F)(F)c1cccc(N2CCN(C(=S)NC3CCCC3)CC2)c1	1%	-3%	-17%	20%	23µM*	0%
CC(C)c1ccccc1-n1c(SCC(=O)c2ccc3c(c2)NC(=O)CO3)nc2ccccc2c1=O	-2%	-8%	-19%	-7%	2.9µM*	-1%
SMILES	TSG101-PTAP inh	GRP78 ERSR act	A549 viability	miR-21 act	Nrf2 inh	Nrf2 ARE act
O=C(C#Cc1ccccc1)c1ccco1	-5%	-19%	?	?	21µM*	-2%
O=C1C[C@H]2C=CCc3cccc(c32)CN1Cc1ccc(Cl)cc1	.	0%	.	.	.	.
COc1cc(-c2ccc3ncnc(NCc4ccc(C)o4)c3c2)cc(OC)c1OC	.	.	-15%	.	?	.
COc1ccc(NC(=O)c2ccc(COc3ccccc3Br)o2)cc1OC	-8%	0%	-14%	1%	23µM*	7%
Cc1nc(SCC(=O)Nc2ccc(F)cc2)c(C#N)c(C)c1CC(=O)c1ccc(Br)cc1	-6%	-1%	12µM*	-3%	13µM*	0%
O=S1(=O)N=C(Oc2ccc(Br)cc2)c2ccccc21	.	.	-2%	.	9%	.
Cc1ccc(CN2CC(C(=O)Nc3ccc(C)c(S(=O)(=O)N4CCCCC4)c3)CC2=O)cc1 (configuration not stated)	-1%	-3%	?	.	21µM*	0%
COc1cc(/C=C/C(=O)Nc2ccc(OC)c(S(=O)(=O)N3CCOCC3)c2)ccc1OC(F)F	-2%	-5%	-26%	.	18µM*	0%
CC(C)CCNC(=O)[C@H](CC(C)C)NC(=O)[C@H]1O[C@@H]1C(=O)O	.	.	.	1%	.	.
Oc1ccc(/C=C/c2ccc3ccccc3n2)cc1	1%	-3%	-8%	25%	11%	0%
Cc1nc(NCc2ccco2)nc2c1C(=O)CC(C)C2 (configuration not stated)	-3%	-3%	18%	-7%	.	2µM*
C=CCC[C@@H](Cc1ccc(F)cc1)C(=O)OC[C@@H](NC(=O)[C@@H](CC=C)CC(=O)N[C@@H](CO)Cc1ccccc1)C(C)(C)C	.	-1%	?	.	21µM*	-1%
CC(C)Nc1ncnc2ccc(Br)cc12	-4%	-7%	-8%	26%	10µM*	-2%
Cc1cccc(NS(=O)(=O)c2ccc(NC(=O)N3CCCCC3)cc2)c1	.	-3%	-19%	13%	18µM*	-1%
COc1ccc(CCNC(=O)C(=O)NCC2OCCN2S(=O)(=O)c2ccc3c(c2)OCCO3)cc1OC (configuration not stated)	0%	-5%	-6%	-8%	?	0%
Cc1cc(C)cc(N(CCC#N)C(=O)CSC2=Nc3ccccc3C3CC=NN23)c1 (configuration not stated)	-1%	-2%	?	-13%	23µM*	6%
CSc1ccccc1C(=O)N1CCN(c2cccc(Cl)c2)CC1	3%	-5%	?	23%	16µM*	2%

Screening data from PubChem BioAssay.
